What follows are compounds tested on Neuregulin-1 EGF-like domain (assay: binders of neuregulin-1 EGF-like domain, primary screen, biochemical, small-molecule microarray, 635 nm fluorescence (AID 1081;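 further: binding of the protein to compounds printed on small-molecule microarray slides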)). Conditions: small-molecule microarray binding, higher = more signal.
COCC(=C=CC[C@H](O)c1ccccc1OCCO)C[C@H](O)c1cc(Cl)cc(Cl)c1O showed a composite z-score of 1.14. C=CCC(OC(C)=O)[C@@H]1[C@@H](N(Cc2ccc(-c3ccccc3)cc2)C(=O)Cc2ccc(F)cc2)c2cc(OCCCO)ccc2N1C(=O)c1ccc(-c2ccccc2)cc1 (stereo not given in full) showed a composite z-score of -0.937. In the case of COCCOC(=O)N1C(=O)[C@@]2(c3cc(C#CC4=CCCCC4)ccc31)[C@H](c1ccc(O)cc1)N1[C@H](c3ccccc3)[C@H](c3ccccc3)OC(=O)[C@H]1[C@@H]2C(N)=O, the composite z-score is reported as 0.978. With O=C1O[C@H](c2ccccc2)[C@H](c2ccccc2)N2[C@H]1[C@@H](C(=O)O)[C@]1(C(=O)Nc3ccc(C#CCCO)cc31)[C@H]2c1ccc(O)cc1 the composite z-score was 0.708. Work on O=C(NCc1ccccc1)[C@@]1(Cc2ccccc2)N=C(c2ccc(OCCCO)cc2)O[C@H]1c1ccccc1 yielded a composite z-score of 1.05. CCOC(=O)C[C@H]1[C@H](OC(=O)c2cc3ccccc3oc2=O)[C@@H](NC(=O)Cc2ccc(OC)cc2)c2cc(OCCCO)ccc2N1C(=O)c1ccccc1 gave a composite z-score of 0.385. COc1ccc([Si](C)(C)[C@H]2[C@H](CCO)O[C@@]3(C(=O)N(C)c4c(Br)cc(C)cc43)[C@@H]2C)cc1 showed a composite z-score of 1.12. Compound CN(C)C(=O)[C@@]1(Cc2ccccc2)N=C(c2ccc(OCCCO)cc2)O[C@H]1c1ccccc1N=[N+]=[N-] has a composite z-score of 1.12. CC(=O)NCCCC[C@@H]1NC(=O)[C@@H]2C[C@H](C(=O)NCCCCCCNC(=O)CS)[C@H](c3cccc(OCCO)c3)N2C1=O showed a composite z-score of 1.24. CN(C)CCCNC(=O)[C@@]1(C)c2ccccc2C(=O)N(Cc2cc(F)cc(C(F)(F)F)c2)[C@H]1c1ccc(CO)cc1 showed a composite z-score of -0.164. For O=C1C[C@]2(c3ccc([N+](=O)[O-])cc3)C(=O)N(CCN3CCOCC3)c3cc(CO)ccc3[C@H]2N1C1CCCCC1, the composite z-score was -0.251. Compound COC(=O)C=C(CC(O)c1cccc(Cl)c1)OC (stereo not given) has a composite z-score of 1.21. COc1ccc(CCN2C(=O)[C@@]3(c4ccc([N+](=O)[O-])cc4)CC(=O)N(C4CCCCC4)[C@@H]3c3ccc(CO)cc32)cc1 showed a composite z-score of 1.46. Work on O=C1C2C=CC(C(O)C(c3ccccc3)c3ccccc3)N(n3cnnc3)C2C(=O)N1Cc1ccccc1 (stereo not given) yielded a composite z-score of 1.19. Work on O=C1c2ccccc2[C@@]2(Cc3ccccc3N(CCN3CCOCC3)C2=O)[C@H](c2ccc(CO)cc2)N1Cc1ccccc1 yielded a composite z-score of -0.86. Work on CC(C)(C)OC(=O)CC[C@]1(C(=O)NCC(O)CO)COC(c2ccc(OCCCO)cc2)=N1 (stereo not given in full) yielded a composite z-score of 1.21. CN1C(=O)[C@]2(Cc3ccccc3)N=C(c3ccc(OCCCO)cc3)O[C@@H]2c2ccccc21 was tested, and the composite z-score was 1.35. O=C1OCCC/C=C\[C@H]2OC34C=CCN(Cn5nnc6ccccc65)C(=O)[C@H]3N(CCO)C(=O)[C@@H]4C12 (stereo not given in full) gave a composite z-score of 1.16. Compound CC(C)C(=C=CC[C@@H](O)c1ccccc1OCCO)CCO has a composite z-score of 1.36. Work on N#Cc1ccc(NN2C(C(O)c3c(F)cccc3Cl)C=CC3C(=O)N(c4ccccc4)C(=O)C32)cc1 (stereo not given) yielded a composite z-score of 0.456. COC(=O)[C@@]1(Cc2ccccc2)[C@H]2c3cc(C(=O)N4CCCC4)n(Cc4cccc5ccccc45)c3C[C@H]2CN1C(=O)c1ccccc1 showed a composite z-score of 1.21. COCC(=C=CC[C@@H](O)c1ccccc1OCCO)C[C@@H](O)c1cc(Cl)cc(Cl)c1O gave a composite z-score of 1. For C=CCOC(=O)[C@@H]1[C@H]2C(=O)O[C@H](c3ccccc3)[C@H](c3ccccc3)N2[C@H](c2ccc(OCCOC(=O)[C@@H]3C[C@@H]4C(=O)N[C@@H](Cc5ccccc5)C(=O)N4[C@@H]3c3ccc(O)cc3)cc2)[C@@]12C(=O)Nc1ccc(I)cc12, the composite z-score was 1.14. C[C@@H]1ON(c2cccc(C(=O)OC(C)(C)C)c2)[C@H](c2ccc(Br)cc2)[C@H]1C(=O)N1C(=O)OC[C@H]1Cc1ccccc1 was tested, and the composite z-score was 0.958. Work on O=C1OCCC=C[C@H]2OC34C=CCN(CCN5CCOCC5)C(=O)[C@H]3N(CCCCCCO)C(=O)[C@@H]4C12 (stereo not given in full) yielded a composite z-score of 0.988. C=CC[C@@]1(C(N)=O)N=C(c2ccc(OCCCO)cc2)O[C@@H]1c1ccccc1CN=[N+]=[N-] gave a composite z-score of 1.41. For C=CCOC(=O)[C@H]1[C@@H]2C(=O)O[C@@H](c3ccccc3)[C@@H](c3ccccc3)N2[C@@H](c2ccc(OCCOC(=O)[C@H]3C[C@H]4C(=O)N[C@@H](CC(C)C)C(=O)N4[C@H]3c3ccc(O)cc3)cc2)[C@]12C(=O)Nc1ccc(I)cc12, the composite z-score was 1.34. In the case of CCCCN1CC=CC23O[C@@H]4/C=C\CCC(C)OC(=O)C4[C@H]2C(=O)N(CCCCCO)[C@@H]3C1=O (stereo not given in full), the composite z-score is reported as 0.178. Work on COc1ccc(C(O)C2C=CC3C(=O)NC(=O)C3N2Nc2ccccn2)c2ccccc12 (stereo not given) yielded a composite z-score of 0.741. For C=C(COC)/C(=C/C[C@H](OC(=O)c1ccncc1)c1ccc(OCCO)cc1)c1cnc2ccccc2c1, the composite z-score was 1.14. For C=C(C)C1C(=C)CN([C@H](CO)c2ccccc2)C1=O (stereo not given in full), the composite z-score was -0.708. C=CCC(OC(C)=O)[C@@H]1[C@@H](N(Cc2ccc(-c3cccc(C(F)(F)F)c3)o2)C(=O)Cc2ccc(F)cc2)c2cc(OCCCO)ccc2N1C(=O)Cc1ccc(OC)cc1 (stereo not given in full) showed a composite z-score of -0.751. In the case of CC(C)c1ccc(NN2C(C(O)c3cc(C(F)(F)F)cc(C(F)(F)F)c3)C=CC3C(=O)N(c4ccccc4)C(=O)C32)cc1 (stereo not given), the composite z-score is reported as 1.28. COc1ccc([Si](C)(C)[C@H]2[C@H](CCn3cc([C@H](O)c4ccccc4)nn3)O[C@@]3(C(=O)N(Cc4cccc(N5CCOC5=O)c4)c4ccccc43)[C@@H]2C)cc1 showed a composite z-score of 1.04. Cc1ccc(S[C@]2(C(=O)NCC(C)C)CC(=O)N(Cc3cc(C(F)(F)F)cc(C(F)(F)F)c3)[C@@H]2c2ccc(CO)cc2I)cc1 showed a composite z-score of 0.102.

— PubChem BioAssay
